Screens deposited in PubChem BioAssay by National Center for Advancing Translational Sciences (NCATS).
TDP1 cell CPT: growth inhibition of DT40 Tdp1-/-;hTDP1 cells with camptothecin (screen for TDP1 inhibitors); chicken DT40 Tdp1-/-;hTDP1 cells + 20 nM CPT, ATP luminescence, 48 h; Potency, µM (top dose mostly 46.2 µM), for the others: at the top dose activity change, negative = growth inhibition, most hits filed as inhibitors; 420,000 tested, 12% active; AID 686979; also: potency is read from the fitted curve at half-maximal effect; nearly all actives have a fitted effect of over 55% in size
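Chicken DT40 Tdp1-/- cells stably complemented with human TDP1 were seeded at 400 cells/well in medium containing 20 nM camptothecin, exposed to pin-transferred compounds, and grown at 37 °C for at least 48 hr. Viability was read as ATP luminescence.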
DT40 TDP1 no CPT: qHTS for Inhibitors of human tyrosyl-DNA phosphodiesterase 1 (TDP1): qHTS in cells in absence of CPT; DT40 Tdp1-/- hTDP1 cells, no CPT, ATP luminescence, 48 h; Potency, µM (doses to about 46.2 µM), without a hit: at the top dose activity change, negative = growth inhibition, most hits filed as inhibitors; 420,000 tested, 15% active; also: potency is read from the fitted curve at half-maximal effect; nearly all actives have a fitted effect of over 55% in size
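Seeded 400 DT40-hTDP1 cells/well (vehicle DMSO, no 20 nM CPT); pinned compounds; ≥48 hr at 37 °C; CellTiter-Glo luminescence as viability measure.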
HT1080-NT tox: kills 2HG-producing HT-1080-NT fibrosarcoma cells; HT-1080-NT fibrosarcoma viability, CellTiter-Glo ATP luminescence, 48 h; Potency, µM (doses to about 46.1 µM), for inactives: top-dose activity, negative = less viability, most hits filed as cytotoxic; 360,000 tested, 1.6% active; AID 686970;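 also: NT is the 2HG producing partner of a matched IDH1 knockdown line; potency is read from the fitted curve at half-maximal effect; 0% = DMSO-treated cells and -100% = media-only wells without cells; nearly all actives have a fitted effect of over 55% in size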
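Read-out is CellTiter-Glo luminescence after 10 minutes at room temperature, following 48 hours' compound treatment of HT-1080-NT cells (750 cells/well, RPMI, 5% FBS, 37 degrees C).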
IL1B secr inh: inhibitors of inflammasome signaling (IL-1 beta secretion); THP-1 LPS/ATP IL-1B secretion, AlphaLISA, 16 h; hits give low values; activity change, % at 57.5 µM; 360,000 tested, 4.7% active; AID 743279; in the data active = activity change below about -50%; inconclusive = mostly about -30% to -49%
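Secreted IL-1B measured by AlphaLISA bead assay after 16 h compound exposure of THP-1 cells; compounds (final up to 57.5 uM) added 1 h before LPS (250 ng/mL) and ATP (1.25 mM) stimulation; lower signal means less secretion.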
ELG1 DNA repair: ELG1-dependent DNA repair inhibition. HEK293T ELG1-luciferase reporter, luminescence, 16 h; DNA damage induced by 5-fluorouridine. Potency, µM (series often up to 46.1 µM), for inactives: at the highest dose activity change, negative = inhibition, most hits filed as inhibitors. 330,000 tested, 2.3% active. AID 504467; also: potency is read from the fitted curve at half-maximal effect; nearly all actives have a fitted effect of over 55% in size
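DMSO vehicle served as the neutral condition. Each well held 2,000 cells given 5-fluorouridine plus compound; after 16 hr at 37 °C/5% CO2, ONE-Glo was added and luciferase measured 30 min later.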
HT1080 IDH1KD tx: kills HT-1080 cells with IDH1 knockdown. HT-1080 IDH1 knockdown viability, ATP luminescence, 48 h. Potency, µM (doses to about 46.1 µM), for inactives: top-dose activity, negative = toxicity, usual class: cytotoxic. 360,000 tested, 2% active. AID 686971;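 also: potency is read from the fitted curve at half-maximal effect; 0% = DMSO wells and -100% = cell-free medium wells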
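CellTiter-Glo luminescence after 48 h compound exposure at 37 degrees C of IDH1-knockdown HT-1080 cells in 5% FBS RPMI. %Activity scaled between DMSO wells and cell-free media wells, with curves fitted and assigned curve classes.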
* marks the source's active call; other numbers are inactive results; ? = inconclusive; . = no result shown; ! = repeats disagree; [ ] = dose if it differs, or a comment. Rows were chosen to be rich in hits. Some 19% of all compounds tested hit in one or more screens of this group. Unless noted, calls follow the shape of the dose curve; as a rule, active = well fitted curve in the direction sought with a large enough effect; inconclusive = small, poorly fitted or top-dose-only effect, or another doubt; inactive = no such curve, though single readings can be large; an effect the other way counts as inactive or inconclusive. Unless noted, % is scaled to controls: 0 for no effect and ±100 for the full control effect.

SMILES | TDP1 cell CPT | DT40 TDP1 no CPT | HT1080-NT tox | IL1B secr inh | ELG1 DNA repair | HT1080 IDH1KD tx
O=C(NCc1ccc(F)cc1F)[C@@H]1CCCN1C(=O)[C@@H]1CCCN1C(=O)c1cccs1 | ? | -13% | 20% | 0 | . | 24%
COc1ccc(-c2csc(C(C)(NC(C)=O)c3ccccc3)n2)cc1 (stereo unspecified) | ? | 16µM* | 17% | 15 | . | 0%
O=S(=O)(NC1c2cccc3cccc(c23)C1Sc1ncccn1)c1ccccc1 (stereo unspecified) | ? | 21µM* | -23% | -3 | -15% | -26%
Cc1cccc(C(=O)NC(C(=O)Nc2nc(-c3ccccn3)cs2)C(C)C)c1 (stereo unspecified) | 13µM* | 12µM* | -28% | 86 | 2.9µM* | ?
CN1CCN(c2ccc(S(=O)(=O)N3CCOCC3)cc2NC(=O)CSCc2ccccc2)CC1 | ? | 5% | -7% | ? | -5% | 0%
Cc1cc(NCc2ccccc2)nc(-c2ccccc2O)n1 | ? | ? | -15% | -6 | -4% | -23%
O=C(c1cc(C(F)(F)F)cc(C(F)(F)F)c1)N1CCC2(CC1)CCN(c1ccccn1)CC2 | 21µM* | 21µM* | . | . | . | .
CCc1nc2c(OCc3ccc(C(F)(F)F)cc3)cccn2c1N(C)C(=O)c1ccco1 | ? | ? | 0% | -19 | . | -18%
Cn1c(O)c(N=NC(=S)Nc2ccccc2F)c2cc(S(=O)(=O)N3CCOCC3)ccc21 | 5.2µM* | 5.8µM* | 3% | 25 | 1.8µM* | ?
COc1ccccc1C1CC(=O)N(c2cccc(C(F)(F)F)c2)C2=C1C(=O)OC2 (stereo unspecified) | 8.2µM* | ? | . | . | . | .
CCC(CC)C(=O)Nc1nc2c(s1)CC(C)CC2 (stereo unspecified) | 16µM* | 18µM* | . | . | . | .
COc1ccc2nc(C)cc(Nc3ccccc3O)c2c1 | 23µM* | ? | -10% | ? | 5% | -8%
CCCNC(=O)c1ccccc1NC(=O)COc1cccc2c1OC(C)(C)C2 | ? | 18µM* | -5% | 1 | 15µM* | -13%
Cc1occc1C(=O)NCCCCNC(=O)c1ccoc1C | 3% | 0% | 12% | -14 | -3% | 6%
CC(C)Oc1ccc(CNS(=O)(=O)c2csc(C(N)=O)c2)cc1 | 16µM* | 21µM* | 8% | 31 | ? | -6%
COc1ccc(-c2c(C#N)c(SCC(=O)Nc3cccc(Cl)c3)nc(C)c2C(=O)Nc2ccccc2)cc1OC | 0% | 1% | . | . | . | .
CCOC(=O)/C=C/[C@H]1CCc2cccc(Cl)c2O1 | -17% | -2% | 10% | 31 | 22% | 8%
COc1ccc(C(=O)/C=C/Nc2ccc(S(=O)(=O)Nc3nc(C)cc(C)n3)cc2)cc1OC | ? | ? | -7% | 8 | ? | ?
CSc1ccccc1OCc1cc(C(=O)N(Cc2nccn2C)C(C)C)no1 | 18µM* | ? | 10% | 2 | 15% | 13%
O=c1cc(-c2cccc(O)c2)oc2cccc(O)c12 | 6% | -5% | . | . | . | .
CCN(CC)CCN(C(=O)CCS(=O)(=O)c1ccccc1)c1nc2c(C)cc(C)cc2s1 | 16µM* | 7.3µM* | -1% | -90* | 0% | 0%
CCc1nc2c(OCCn3cccc3)cccn2c1N(C)C(=O)c1ccccc1F | ? | ? | 24% | -7 | . | 13%
CC(=O)Nc1ccc(Nc2nnc(-c3ccc(C)c(S(N)(=O)=O)c3)c3ccccc23)cc1 | -13% | 0% | -4% | 7 | -6% | 3%
CCOC(=O)Cc1cc(-c2ccc(OC)cc2)nc2ccc3ccccc3c12 | 18µM* | ? | -2% | 3 | -4% | -11%
O=C(Cn1c(=O)n(Cc2ccco2)c(=O)c2sc3ccccc3c21)Nc1ccc(F)cc1F | ? | 10µM* | . | . | . | .
SMILES | TDP1 cell CPT | DT40 TDP1 no CPT | HT1080-NT tox | IL1B secr inh | ELG1 DNA repair | HT1080 IDH1KD tx
COc1ccccc1/C=C1\SC(=S)N(CCC(=O)Nc2cc(C)on2)C1=O | -19% | ? | -1% | -12 | -13% | 16%
O=S(c1ccc2ccccc2c1)c1cnns1 (stereo unspecified) | 1µM* | 2.6µM* | ? | -111* | 2% | ?
O=C(CCc1ccncc1)NC1CCCc2c1cnn2-c1ccc(F)cc1F (stereo unspecified) | ? | ? | ? | -12 | -7% | -20%
CCc1c(Cl)nc(N)nc1Nc1ccccc1C | ? | ? | 13% | 7 | . | -12%
CN(CC(=O)Nc1ccc(F)cc1)CC(=O)N1CCc2ccccc21 | -9% | ? | 0% | -2 | 16% | 1%
Cc1ccc(COn2c(-c3ccc(Cl)cc3Cl)nc3ncccc32)cc1 | ? | ? | ? | -15 | -13% | ?
CCOC(=O)c1cc(-c2ccccc2)sc1NC(=O)C(C)(C)C | 14% | -9% | 25% | -16 | 13% | 25%
COc1ccc(NS(=O)(=O)c2cc(Br)cc3c2N(C(=O)C2CC2)CC3)cc1OC | 2.3µM* | 2.1µM* | . | . | . | .
COc1cc2ccccc2cc1C(=O)Nc1ccccc1Cl | -25% | -14% | ? | 0 | ? | ?
Cc1nn(C)c2c1c(C(F)(F)F)cc(=O)n2CC(=O)Nc1ccc(F)cc1F | ? | -15% | . | . | . | .
COC(=O)C1=CN(c2c(C)cc(C)cc2C)C(N)=C(C#N)C1c1ccccc1 (stereo unspecified) | ? | ? | -29% | -13 | . | -29%
O=C(c1cc(-c2ccccc2)on1)N1CCOc2ccc(CN3CCOCC3)cc2C1 | 14%[9.04 µM] | ? | . | . | . | .
CC(C)Oc1ccc(CNC(=O)CCCn2c(=O)c3cccn3c3cccnc32)cc1 | 26µM* | 16µM* | . | . | . | .
COc1ccc(-c2nc(C#N)c(N3CCC(C)CC3)o2)cc1 | ? | 13µM* | 13% | -52* | -8% | 28%
CSC1=NC(C)(C)C=C(/C=C/c2c(Cl)cccc2Cl)N1 | 14% | 4% | -19% | -97* | -5% | ?
CCCOc1ccc(/C=C/c2c([N+](=O)[O-])c(=O)n(C)c(=O)n2C)cc1 | -22% | -17% | 1% | -77* | -21% | -10%
